RGS7-Gao reg: human RGS7-Galphao interaction regulation | P09471 | Multiplexed bead flow cytometry, RGS7-Galphao binding; actives lie on both sides | binding response (% of control), % at 10 µM | actives 0.35% (n = 220,000); in the data active = binding response below about 49% or above about 150%; inconclusive = no clear call, values can overlap the other calls; inactive = in between;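 also: fluorescent Galphao held in activated GDP-AlF4 state binding bead-coupled RGS7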
Target sequence (P09471 whole entry, looked up): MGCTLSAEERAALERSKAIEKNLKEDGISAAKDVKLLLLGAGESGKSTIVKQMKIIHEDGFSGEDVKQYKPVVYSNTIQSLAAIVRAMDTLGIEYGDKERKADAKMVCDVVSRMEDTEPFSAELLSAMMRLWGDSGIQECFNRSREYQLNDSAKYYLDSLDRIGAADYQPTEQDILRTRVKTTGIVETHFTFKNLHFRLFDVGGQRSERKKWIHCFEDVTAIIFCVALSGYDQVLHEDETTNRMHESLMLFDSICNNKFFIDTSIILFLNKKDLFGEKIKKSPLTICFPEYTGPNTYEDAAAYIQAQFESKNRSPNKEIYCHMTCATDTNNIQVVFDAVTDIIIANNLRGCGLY
RGS8-Gao reg: regulators of human RGS8-Galphao interaction; P09471; multiplexed bead flow cytometry, RGS8-Galphao binding; actives lie on both sides; response (percent of control binding), % at 10 µM; actives 0.34% (n = 220,000); AID 1423; in the data active = response below about 60% or above about 140%; inactive = in between;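 also: Galphao activated as the GDP aluminium fluoride complex binding bead-coupled RGS8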
RGS16-Gao: modulates binding between human RGS16 and Galphao; bead-based flow cytometry RGS16-Galphao binding, fluorescence; actives lie on both sides; binding response (% of control), % at 10 µM; actives 0.38% (n = 220,000); AID 1441; call rule not given here;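 also: Galphao activated by GDP with aluminum fluoride before binding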
Target sequence (O15492 whole entry, looked up): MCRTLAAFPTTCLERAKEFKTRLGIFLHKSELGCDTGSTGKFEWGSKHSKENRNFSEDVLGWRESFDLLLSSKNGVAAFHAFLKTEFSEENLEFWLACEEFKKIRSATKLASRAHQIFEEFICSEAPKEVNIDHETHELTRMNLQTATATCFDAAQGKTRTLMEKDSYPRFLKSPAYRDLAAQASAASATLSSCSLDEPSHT
Target sequence (P09471 whole entry, looked up): as the sequence (P09471 whole entry, looked up) above
RGS4-Gao reg: modulates binding of RGS4 to human Galphao; P09471; AID 1415; binding response (% of control), % at 10 µM; Multiplexed bead flow cytometry; actives lie on both sides; actives 0.33% (n = 220,000); in the data active = binding response below about 49% or above about 150%; inactive = in between;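 also: fluorescent Galphao activated with aluminum fluoride binding bead-coupled RGS4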
Avidin bead fluor: compound fluoresces at 488/530 nm on avidin beads. compound fluorescence 488/530 nm, flow cytometry; hits give high values. fluorescence (KMESF) at 10 µM. actives 0.38% (n = 220,000); in the data active = fluorescence above about 47
GSH bead fluor: GSH bead compound fluorescence profile; GSH beads flow cytometry, compound fluorescence 488/530 nm; hits give high values; fluorescence (KMESF) at 10 µM; actives 0.25% (n = 190,000); AID 1776; in the data active = fluorescence above about 89;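 also: glutathione beads carrying GST-tagged Bcl family fusion proteins plus one bare bead set; values are compound well signal with DMSO vehicle wells as background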
Biotin-avidin: interferes with biotinylated probe binding to avidin beads; shares compounds with RGS16-Gao; streptavidin beads, fluorescein-biotin binding, flow cytometry; inhibition, % at 10 µM; 1,700 tested, under 10 active; AID 1783;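 active = inhibition above 50%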;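 also: median green fluorescence of gated singlet beads compared with DMSO control wells; 0% = DMSO wells and 100% = complete loss of bead fluorescence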
RGS8-Gao single: RGS8-Galphao interaction regulation, single point confirmation; bead-based flow cytometry RGS8-Galphao binding, fluorescence; actives lie on both sides; shares compounds with RGS16-Gao; actives 3% (n = 1,700); binding response (% of control), % at 10 µM; in the data active = binding response below about 72% or above about 130%; inactive = in between;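 also: Galphao activated as GDP AlF4 complex before binding bead RGS8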
RGS7-Gao confirm: RGS7-Galphao interaction regulation, single point confirmation; shares compounds with RGS16-Gao; bead-based flow cytometry RGS7-Galphao binding; actives lie on both sides; response (percent of control binding), % at 10 µM; actives 7.8% (n = 1,700); in the data active = response below about 75% or above about 130%; inactive = in between;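 also: fluorescent Galphao activated with GDP and aluminum fluoride binding bead-coupled RGS7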
RGS16-Gao single: confirmation of regulators of human RGS16-Galphao interaction | shares compounds with RGS16-Gao | bead-based flow cytometry, RGS16-Galphao binding; actives lie on both sides | response (% of control binding), % at 10 µM | actives 4% (n = 1,700); in the data active = response below about 74% or above about 130%; inactive = in between;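 also: Galphao activated as the GDP aluminium fluoride complex binding bead-coupled RGS16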
RGS4-Gao single: confirmation of regulators of human RGS4-Galphao interaction; binding response (% of control), % at 10 µM; RGS4-Galphao binding, multiplexed bead flow cytometry; actives lie on both sides; actives 4% (n = 1,700); AID 1840; shares compounds with RGS16-Gao; in the data active = binding response below about 74% or above about 130%; inactive = in between
RGS19-Gao single: RGS19-Galphao interaction regulation, single point confirmation; shares compounds with RGS16-Gao; response (percent of control binding), % at 10 µM; bead-based flow cytometry RGS19-Galphao binding; actives lie on both sides; AID 1841; actives 5% (n = 1,700); in the data active = response below about 50% or above about 160%; inactive = in between;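 also: 100% = no compound control and 0% = blank background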
Numbers without * were called inactive; u = inconclusive; x = no result shown. Only some compounds are listed: those with a hit (about 1.2% of all), similar ones and a draw of the others.

SMILES	RGS7-Gao reg	RGS8-Gao reg	RGS16-Gao	RGS4-Gao reg	Avidin bead fluor	GSH bead fluor	others
CC(C)n1cc(C(=O)N(CC(=O)NC2CCCC2)Cc2ccccc2)cn1	127	104	106	107	68*	22
O=P(O)(O)C12CC3CC(CC(C3)C1)C2	103	103	102	101	30	23
CC(Cc1ccccc1)[n+]1cc(/N=C(\[O-])Nc2ccccc2)on1 (stereo not drawn)	110	102	103	102	57*	26
O=C(c1ccc(N2CC3CC(C2)c2cccc(=O)n2C3)c([N+](=O)[O-])c1)N1CCCCC1 (stereo not drawn)	104	106	112	104	15	9
CCOP(=O)(OCC)C(O)c1cccnc1 (stereo not drawn)	u	109	113	132	81*	x
O=c1[nH]c(=O)n(CCC2=CCCCC2)c(O)c1C=Nc1cccc(F)c1	113	102	97	100	57*	12
CCC(=NCCN1CCCCC1)c1c(O)n(C)c(=O)n(C)c1=O	104	103	115	107	15	33
Cc1cc(C)c2c(c1)-c1cc(C)nn1C(c1cccnc1)N2 (stereo not drawn)	103	101	99	100	6	17
O=c1[nH]c(=S)n(Cc2ccc(F)cc2)c(O)c1/C=N/N1CCCCC1	112	100	60	108	487*	35
CC(C)n1c(O)c(C=NCc2ccccc2)c(=O)[nH]c1=S	u	99	95	94	7	x
O=c1[nH]c(=O)n(C2CCCCC2)c(O)c1C1NCCc2ccccc21 (stereo not drawn)	102	103	100	106	6	261*
Nc1ccccc1N=Cc1c(O)n(CCC2=CCCCC2)c(=O)[nH]c1=O	96	100	100	100	19	10
Clc1cc(Cl)cc(NC2=NCCS2)c1	u	17*	-17*	-29*	-3	x	Biotin-avidin=0;RGS8-Gao single=103;RGS7-Gao confirm=106;RGS16-Gao single=102;RGS4-Gao single=106;RGS19-Gao single=98
CC1CC2(O)c3nonc3CCC2N1O (stereo not drawn)	113	108	108	112	5	15
O=c1[nH]c(=S)n(Cc2ccc(F)cc2)c(O)c1C=NCC1CCCO1 (stereo not drawn)	99	106	107	100	16	35
COP(=O)(NC(=O)C(Cl)(Cl)Cl)OC	u	107	107	116	81*	x
O=c1c2ccccc2nc(-c2ccco2)n1-c1ccccc1	109	106	113	118	12	125*
O=C(Cc1ccccc1)N1CCN(C/C=C/c2ccccc2)CC1	7.9*	29*	-0.6*	-8.3*	4	10	Biotin-avidin=1;RGS8-Gao single=103;RGS7-Gao confirm=104;RGS16-Gao single=104;RGS4-Gao single=103;RGS19-Gao single=113
O=C1NC(=O)C(CCc2ccccn2)(Cc2ccc3c(c2)OCO3)C(=O)N1CCc1ccccc1 (stereo not drawn)	103	100	101	103	16	17
O=c1c2ccccc2nc(-c2ccco2)n1-c1cccnc1	100	104	103	104	8	273*
Cc1ccc(C(=O)N[C@@H](C)CN2C3=NC[C@@H](Cc4ccccc4)N3C[C@H]2Cc2ccc(O)cc2)cc1Br	5.7*	18*	9.1*	17*	-1	22	Biotin-avidin=2;RGS8-Gao single=103;RGS7-Gao confirm=103;RGS16-Gao single=99;RGS4-Gao single=103;RGS19-Gao single=96
CCSc1cc(C2C(C#N)=C(N)Oc3n[nH]c(C)c32)c(C)o1 (stereo not drawn)	98	94	97	99	16	34
O=C(Cc1ccccc1)OCn1nnc2ccccc2c1=O	102	88	50	102	4	126*
O=c1c2ccccc2nc(-c2ccco2)n1-c1ccccn1	101	102	105	106	7	261*
O=P(O)(O)C#Cc1ccccc1	97	97	95	98	9	261*
SMILES	RGS7-Gao reg	RGS8-Gao reg	RGS16-Gao	RGS4-Gao reg	Avidin bead fluor	GSH bead fluor	others
NC(Cc1nc2ccccc2[nH]1)c1ccc(Cl)cc1 (stereo not drawn)	u	103	111	116	10	x
CC1Oc2cc3c(-c4c(O)cc(O)c5c(O)c6c(cc45)OC(C)C(C)C6=O)c(O)cc(O)c3c(O)c2C(=O)C1C (stereo not drawn)	u	36*	15*	14*	0	x
COc1ccccc1/C=N/N=C(/N)N[N+](=O)[O-]	112	101	110	113	16	11
CC(C)OC1CCCC(O)C1CC(=O)O (stereo not drawn)	u	101	100	100	3	x
CC(C)N1C(=O)CC2(CC[N+](C)(CCOC(=O)C(O)(c3ccccc3)c3ccccc3)CC2)C1=O (stereo not drawn)	27*	32*	25*	32*	4	34	Biotin-avidin=3;RGS8-Gao single=104;RGS7-Gao confirm=102;RGS16-Gao single=101;RGS4-Gao single=102;RGS19-Gao single=85
CC(C)=CCc1c(O)cc2c(c1O)C(=O)CC(c1ccc(O)cc1)O2 (stereo not drawn)	u	101	100	99	9	x
CC(Cc1ccccc1)[n+]1cc(/N=C(\N)[O-])on1 (stereo not drawn)	109	104	100	112	10	15

Source: PubChem
